Results as given in ChEMBL document CHEMBL1961873, “Compounds: GSK PKIS; Assays: Nanosyn kinase panel” (2012).

What was measured:
[1] = biological target: T1, Inhibitor of nuclear factor kappa-B kinase subunit epsilon (Homo sapiens) (UniProt Q14164); conditions: at 1 µM;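 further: reported values are averaged percent inhibition figures against human IKKε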
T1 sequence (whole entry): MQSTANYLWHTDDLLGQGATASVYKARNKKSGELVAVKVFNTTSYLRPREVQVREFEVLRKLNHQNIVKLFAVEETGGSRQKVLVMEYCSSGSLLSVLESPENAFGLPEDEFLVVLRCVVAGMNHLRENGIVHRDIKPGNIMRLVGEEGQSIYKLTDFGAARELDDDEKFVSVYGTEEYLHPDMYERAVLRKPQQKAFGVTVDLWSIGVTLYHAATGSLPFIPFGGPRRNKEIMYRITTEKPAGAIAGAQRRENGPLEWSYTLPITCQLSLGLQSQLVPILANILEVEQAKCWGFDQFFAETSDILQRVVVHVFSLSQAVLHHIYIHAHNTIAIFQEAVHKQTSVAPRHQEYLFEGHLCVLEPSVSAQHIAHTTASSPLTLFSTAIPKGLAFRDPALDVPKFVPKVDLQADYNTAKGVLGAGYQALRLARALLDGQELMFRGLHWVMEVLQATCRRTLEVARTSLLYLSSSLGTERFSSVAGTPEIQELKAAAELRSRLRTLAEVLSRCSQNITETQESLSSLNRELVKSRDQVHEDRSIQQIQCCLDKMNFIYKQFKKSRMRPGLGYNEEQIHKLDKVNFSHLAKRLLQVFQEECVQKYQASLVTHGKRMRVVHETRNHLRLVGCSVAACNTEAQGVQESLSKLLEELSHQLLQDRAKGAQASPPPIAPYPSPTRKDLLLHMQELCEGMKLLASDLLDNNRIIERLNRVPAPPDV

[2] = biological target: T2, Serine/threonine-protein kinase Nek1 (Homo sapiens) (UniProt Q96PY6); conditions: at 0.1 µM
T2 sequence (whole entry): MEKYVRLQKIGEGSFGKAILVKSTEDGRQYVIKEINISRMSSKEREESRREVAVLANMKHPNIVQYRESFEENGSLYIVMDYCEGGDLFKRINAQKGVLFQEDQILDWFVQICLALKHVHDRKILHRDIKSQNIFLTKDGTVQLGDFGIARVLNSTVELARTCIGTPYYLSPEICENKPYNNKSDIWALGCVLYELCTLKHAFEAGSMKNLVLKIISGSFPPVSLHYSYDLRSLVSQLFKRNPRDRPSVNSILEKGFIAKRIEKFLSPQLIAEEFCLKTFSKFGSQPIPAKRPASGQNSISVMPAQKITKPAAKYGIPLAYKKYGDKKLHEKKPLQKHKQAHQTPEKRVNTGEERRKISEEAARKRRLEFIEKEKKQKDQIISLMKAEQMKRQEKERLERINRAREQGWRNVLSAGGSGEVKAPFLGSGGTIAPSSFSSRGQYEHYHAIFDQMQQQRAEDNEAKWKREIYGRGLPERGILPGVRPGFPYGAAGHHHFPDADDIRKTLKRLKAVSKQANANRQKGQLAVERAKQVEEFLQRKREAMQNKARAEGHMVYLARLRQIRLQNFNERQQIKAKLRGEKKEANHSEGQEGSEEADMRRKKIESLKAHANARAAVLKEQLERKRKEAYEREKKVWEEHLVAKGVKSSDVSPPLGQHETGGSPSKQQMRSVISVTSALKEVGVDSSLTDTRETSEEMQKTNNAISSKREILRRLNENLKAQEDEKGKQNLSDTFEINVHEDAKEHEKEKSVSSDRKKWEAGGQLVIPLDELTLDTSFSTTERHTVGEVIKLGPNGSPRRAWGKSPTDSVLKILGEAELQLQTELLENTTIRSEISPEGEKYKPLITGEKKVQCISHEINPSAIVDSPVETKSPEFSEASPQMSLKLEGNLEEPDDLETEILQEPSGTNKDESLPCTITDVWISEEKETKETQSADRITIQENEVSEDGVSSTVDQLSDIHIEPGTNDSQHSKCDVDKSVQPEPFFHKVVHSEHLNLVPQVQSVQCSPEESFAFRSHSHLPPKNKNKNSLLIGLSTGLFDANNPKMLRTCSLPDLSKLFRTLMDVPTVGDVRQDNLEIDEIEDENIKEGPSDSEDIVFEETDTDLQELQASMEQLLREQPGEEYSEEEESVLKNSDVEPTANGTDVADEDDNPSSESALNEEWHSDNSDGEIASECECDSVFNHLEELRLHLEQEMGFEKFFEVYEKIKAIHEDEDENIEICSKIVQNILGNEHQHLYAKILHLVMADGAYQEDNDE

[3] = biological target: T2, Serine/threonine-protein kinase Nek1 (Homo sapiens); conditions: at 1 µM
[4] = biological target: T3, Serine/threonine-protein kinase Nek2 (Homo sapiens) (UniProt P51955); conditions: at 0.1 µM
T3 sequence (whole entry): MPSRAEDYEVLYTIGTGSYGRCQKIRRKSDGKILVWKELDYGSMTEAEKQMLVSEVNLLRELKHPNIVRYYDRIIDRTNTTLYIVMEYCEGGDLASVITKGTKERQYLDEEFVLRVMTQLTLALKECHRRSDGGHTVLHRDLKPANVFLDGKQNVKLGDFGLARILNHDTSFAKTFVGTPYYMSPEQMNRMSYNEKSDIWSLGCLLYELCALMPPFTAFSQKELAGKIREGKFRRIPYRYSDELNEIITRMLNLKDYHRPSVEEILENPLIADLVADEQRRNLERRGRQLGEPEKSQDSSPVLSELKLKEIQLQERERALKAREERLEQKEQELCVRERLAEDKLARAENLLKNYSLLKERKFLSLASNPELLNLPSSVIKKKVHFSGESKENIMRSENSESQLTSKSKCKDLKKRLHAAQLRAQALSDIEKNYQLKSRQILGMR

[5] = biological target: T3, Serine/threonine-protein kinase Nek2 (Homo sapiens); conditions: at 1 µM
[6] = biological target: Serine/threonine-protein kinase Nek6 (Homo sapiens) (UniProt Q9HC98); conditions: at 0.1 µM
Sequence of Serine/threonine-protein kinase Nek6 (Homo sapiens) (Q9HC98 whole entry): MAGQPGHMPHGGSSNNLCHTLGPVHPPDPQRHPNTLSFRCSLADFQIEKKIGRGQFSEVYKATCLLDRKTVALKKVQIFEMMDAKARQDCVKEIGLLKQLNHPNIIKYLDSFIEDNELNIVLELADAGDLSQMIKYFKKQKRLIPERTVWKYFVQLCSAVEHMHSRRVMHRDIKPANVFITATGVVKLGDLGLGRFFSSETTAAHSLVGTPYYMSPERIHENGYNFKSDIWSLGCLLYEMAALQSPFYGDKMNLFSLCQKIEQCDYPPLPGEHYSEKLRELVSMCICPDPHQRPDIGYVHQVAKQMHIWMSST

[7] = biological target: Serine/threonine-protein kinase Nek6 (Homo sapiens) (UniProt Q9HC98); conditions: at 1 µM
[8] = biological target: Serine/threonine-protein kinase Nek7 (Homo sapiens) (UniProt Q8TDX7); conditions: at 0.1 µM
Sequence of Serine/threonine-protein kinase Nek7 (Homo sapiens) (Q8TDX7 whole entry, looked up): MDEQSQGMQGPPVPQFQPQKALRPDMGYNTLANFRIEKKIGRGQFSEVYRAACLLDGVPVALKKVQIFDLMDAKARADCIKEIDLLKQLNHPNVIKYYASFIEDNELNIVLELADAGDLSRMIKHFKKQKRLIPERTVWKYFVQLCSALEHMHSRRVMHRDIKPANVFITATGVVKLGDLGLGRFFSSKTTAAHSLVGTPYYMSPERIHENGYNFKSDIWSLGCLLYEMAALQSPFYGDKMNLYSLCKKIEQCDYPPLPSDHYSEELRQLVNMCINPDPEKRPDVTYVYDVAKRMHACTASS

[9] = biological target: Serine/threonine-protein kinase Nek7 (Homo sapiens) (UniProt Q8TDX7); conditions: at 1 µM
[10] = biological target: T4, Serine/threonine-protein kinase Nek9 (Homo sapiens) (UniProt Q8TD19); conditions: at 0.1 µM
T4 sequence (whole entry): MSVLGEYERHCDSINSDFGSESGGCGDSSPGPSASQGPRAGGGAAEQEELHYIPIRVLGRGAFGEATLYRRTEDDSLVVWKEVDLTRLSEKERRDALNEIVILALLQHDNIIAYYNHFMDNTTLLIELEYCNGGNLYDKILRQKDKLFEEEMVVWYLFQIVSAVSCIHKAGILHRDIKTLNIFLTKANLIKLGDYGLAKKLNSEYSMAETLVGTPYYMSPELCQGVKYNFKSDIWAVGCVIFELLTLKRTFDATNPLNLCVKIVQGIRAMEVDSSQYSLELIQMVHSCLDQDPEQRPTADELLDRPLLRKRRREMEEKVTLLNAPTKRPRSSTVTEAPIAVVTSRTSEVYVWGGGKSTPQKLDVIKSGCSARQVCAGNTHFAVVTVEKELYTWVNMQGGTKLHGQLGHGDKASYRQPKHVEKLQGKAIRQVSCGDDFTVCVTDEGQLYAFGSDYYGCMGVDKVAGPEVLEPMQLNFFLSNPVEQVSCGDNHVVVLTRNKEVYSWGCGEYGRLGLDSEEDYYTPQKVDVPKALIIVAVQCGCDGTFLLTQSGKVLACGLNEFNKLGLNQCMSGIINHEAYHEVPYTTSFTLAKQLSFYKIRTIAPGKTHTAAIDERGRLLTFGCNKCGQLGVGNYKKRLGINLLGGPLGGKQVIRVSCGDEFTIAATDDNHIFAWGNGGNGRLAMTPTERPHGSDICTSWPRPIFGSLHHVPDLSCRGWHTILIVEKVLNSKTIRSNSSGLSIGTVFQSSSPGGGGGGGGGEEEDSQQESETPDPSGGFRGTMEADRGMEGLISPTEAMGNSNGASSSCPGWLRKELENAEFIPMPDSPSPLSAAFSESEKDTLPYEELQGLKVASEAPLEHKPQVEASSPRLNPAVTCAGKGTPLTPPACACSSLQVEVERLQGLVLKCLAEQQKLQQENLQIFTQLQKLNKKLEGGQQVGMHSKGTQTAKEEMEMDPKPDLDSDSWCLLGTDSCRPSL

[11] = biological target: T4, Serine/threonine-protein kinase Nek9 (Homo sapiens); conditions: at 1 µM
[12] = biological target: Serine/threonine-protein kinase PLK1 (Homo sapiens) (UniProt P53350); conditions: at 0.1 µM
Sequence of Serine/threonine-protein kinase PLK1 (Homo sapiens) (P53350 whole entry): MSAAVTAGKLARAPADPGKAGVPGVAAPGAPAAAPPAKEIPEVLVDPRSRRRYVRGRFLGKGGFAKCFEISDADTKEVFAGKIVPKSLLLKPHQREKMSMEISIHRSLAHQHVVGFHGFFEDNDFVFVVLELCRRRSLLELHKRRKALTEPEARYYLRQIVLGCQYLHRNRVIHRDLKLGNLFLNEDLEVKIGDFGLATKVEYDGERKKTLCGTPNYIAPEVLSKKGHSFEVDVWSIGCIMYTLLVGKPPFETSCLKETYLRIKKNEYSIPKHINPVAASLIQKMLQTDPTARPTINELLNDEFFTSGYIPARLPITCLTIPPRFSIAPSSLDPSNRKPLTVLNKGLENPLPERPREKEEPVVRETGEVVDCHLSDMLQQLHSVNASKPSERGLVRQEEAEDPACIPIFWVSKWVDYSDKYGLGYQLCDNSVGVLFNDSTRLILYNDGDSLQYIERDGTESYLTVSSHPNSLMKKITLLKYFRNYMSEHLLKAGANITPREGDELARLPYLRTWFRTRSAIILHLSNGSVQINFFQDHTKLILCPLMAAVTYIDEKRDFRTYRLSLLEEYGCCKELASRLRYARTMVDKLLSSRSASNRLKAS

[13] = biological target: Serine/threonine-protein kinase PLK1 (Homo sapiens) (UniProt P53350); conditions: at 1 µM
[14] = biological target: T5, Dual specificity protein kinase TTK (Homo sapiens) (UniProt P33981); conditions: at 0.1 µM
T5 sequence (whole entry): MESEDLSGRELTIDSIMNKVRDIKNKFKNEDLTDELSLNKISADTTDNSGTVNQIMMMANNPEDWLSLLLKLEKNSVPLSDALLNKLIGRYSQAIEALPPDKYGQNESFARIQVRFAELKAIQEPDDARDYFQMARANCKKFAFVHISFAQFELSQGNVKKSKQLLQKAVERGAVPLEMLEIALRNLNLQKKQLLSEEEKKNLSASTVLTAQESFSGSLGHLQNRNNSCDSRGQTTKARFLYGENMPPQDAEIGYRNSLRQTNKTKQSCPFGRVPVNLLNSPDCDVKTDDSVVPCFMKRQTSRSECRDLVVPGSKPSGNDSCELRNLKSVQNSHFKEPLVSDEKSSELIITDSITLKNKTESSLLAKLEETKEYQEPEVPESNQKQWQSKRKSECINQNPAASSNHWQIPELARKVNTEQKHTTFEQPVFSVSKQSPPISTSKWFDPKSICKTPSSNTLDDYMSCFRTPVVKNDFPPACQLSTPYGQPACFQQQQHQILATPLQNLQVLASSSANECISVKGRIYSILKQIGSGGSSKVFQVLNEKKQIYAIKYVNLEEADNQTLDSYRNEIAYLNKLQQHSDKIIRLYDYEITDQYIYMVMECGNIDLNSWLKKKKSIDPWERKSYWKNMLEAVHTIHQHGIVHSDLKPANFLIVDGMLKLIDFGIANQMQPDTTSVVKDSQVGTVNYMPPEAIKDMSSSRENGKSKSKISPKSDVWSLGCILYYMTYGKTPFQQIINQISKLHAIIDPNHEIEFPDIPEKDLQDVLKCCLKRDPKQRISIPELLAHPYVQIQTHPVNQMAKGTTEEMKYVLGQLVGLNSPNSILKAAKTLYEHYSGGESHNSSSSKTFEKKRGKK

[15] = test system: T6, Receptor-type tyrosine-protein kinase FLT3 (Homo sapiens), P36888 [D835Y]; conditions: at 1 µM
T6 sequence (whole entry): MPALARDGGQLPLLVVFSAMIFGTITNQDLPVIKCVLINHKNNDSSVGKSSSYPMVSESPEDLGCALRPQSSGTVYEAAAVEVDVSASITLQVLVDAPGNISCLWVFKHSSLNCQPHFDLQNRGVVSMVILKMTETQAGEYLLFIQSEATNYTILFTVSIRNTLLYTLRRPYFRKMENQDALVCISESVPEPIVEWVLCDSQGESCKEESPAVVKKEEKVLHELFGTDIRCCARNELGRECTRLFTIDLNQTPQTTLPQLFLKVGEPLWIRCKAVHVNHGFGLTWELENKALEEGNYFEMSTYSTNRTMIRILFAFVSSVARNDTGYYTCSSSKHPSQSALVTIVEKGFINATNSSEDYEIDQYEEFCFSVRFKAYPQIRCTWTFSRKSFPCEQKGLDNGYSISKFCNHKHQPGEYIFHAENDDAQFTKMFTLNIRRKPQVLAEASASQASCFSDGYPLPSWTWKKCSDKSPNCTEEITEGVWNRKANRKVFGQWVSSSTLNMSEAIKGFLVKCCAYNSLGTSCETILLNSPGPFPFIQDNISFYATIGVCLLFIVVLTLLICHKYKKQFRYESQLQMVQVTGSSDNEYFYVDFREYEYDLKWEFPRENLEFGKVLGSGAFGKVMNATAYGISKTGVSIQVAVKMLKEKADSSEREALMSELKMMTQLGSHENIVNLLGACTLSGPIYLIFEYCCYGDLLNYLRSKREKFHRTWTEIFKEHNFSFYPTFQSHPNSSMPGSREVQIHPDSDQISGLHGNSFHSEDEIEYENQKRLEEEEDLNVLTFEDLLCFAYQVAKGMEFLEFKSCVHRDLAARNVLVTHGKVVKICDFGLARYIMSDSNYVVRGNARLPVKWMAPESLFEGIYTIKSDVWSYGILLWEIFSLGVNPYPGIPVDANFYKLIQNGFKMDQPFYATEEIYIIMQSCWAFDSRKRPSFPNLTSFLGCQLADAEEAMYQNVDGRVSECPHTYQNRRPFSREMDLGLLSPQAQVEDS

[16] = biological target: Vascular endothelial growth factor receptor 3 (Homo sapiens) (UniProt P35916); conditions: at 0.1 µM
Sequence of Vascular endothelial growth factor receptor 3 (Homo sapiens) (P35916 whole entry): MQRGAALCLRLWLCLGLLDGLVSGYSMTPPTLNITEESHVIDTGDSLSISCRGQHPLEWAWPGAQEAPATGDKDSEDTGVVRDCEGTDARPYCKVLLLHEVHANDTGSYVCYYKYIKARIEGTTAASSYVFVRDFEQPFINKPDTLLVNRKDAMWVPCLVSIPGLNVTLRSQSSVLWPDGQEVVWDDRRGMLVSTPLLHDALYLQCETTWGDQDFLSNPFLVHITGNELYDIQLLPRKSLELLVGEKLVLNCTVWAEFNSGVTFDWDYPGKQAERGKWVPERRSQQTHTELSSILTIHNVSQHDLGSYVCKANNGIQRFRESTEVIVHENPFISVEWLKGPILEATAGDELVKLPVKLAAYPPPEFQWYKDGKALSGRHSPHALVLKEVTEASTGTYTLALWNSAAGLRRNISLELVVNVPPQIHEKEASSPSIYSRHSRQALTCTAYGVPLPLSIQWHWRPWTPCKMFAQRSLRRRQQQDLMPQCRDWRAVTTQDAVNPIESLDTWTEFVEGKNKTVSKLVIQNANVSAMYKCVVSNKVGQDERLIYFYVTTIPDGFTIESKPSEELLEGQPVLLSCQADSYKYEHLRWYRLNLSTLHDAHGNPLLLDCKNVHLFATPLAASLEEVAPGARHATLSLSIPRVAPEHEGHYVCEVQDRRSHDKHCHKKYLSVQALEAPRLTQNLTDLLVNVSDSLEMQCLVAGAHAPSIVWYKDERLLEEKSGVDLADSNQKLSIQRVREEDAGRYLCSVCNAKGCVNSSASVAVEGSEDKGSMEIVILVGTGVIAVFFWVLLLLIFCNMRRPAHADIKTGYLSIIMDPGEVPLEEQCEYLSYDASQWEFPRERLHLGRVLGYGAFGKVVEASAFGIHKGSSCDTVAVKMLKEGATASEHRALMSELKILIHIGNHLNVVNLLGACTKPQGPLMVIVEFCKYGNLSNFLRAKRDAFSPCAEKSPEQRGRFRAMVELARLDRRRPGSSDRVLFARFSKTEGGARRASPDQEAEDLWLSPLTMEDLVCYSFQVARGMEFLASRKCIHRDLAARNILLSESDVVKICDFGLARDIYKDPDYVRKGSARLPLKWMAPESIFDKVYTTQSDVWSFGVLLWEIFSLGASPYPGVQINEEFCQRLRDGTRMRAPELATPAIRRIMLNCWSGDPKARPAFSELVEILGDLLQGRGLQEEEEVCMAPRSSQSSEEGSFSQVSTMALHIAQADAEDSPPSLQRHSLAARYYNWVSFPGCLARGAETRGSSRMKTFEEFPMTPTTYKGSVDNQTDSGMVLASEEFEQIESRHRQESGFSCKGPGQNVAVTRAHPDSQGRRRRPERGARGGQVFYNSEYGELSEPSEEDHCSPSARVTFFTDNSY

[17] = biological target: Vascular endothelial growth factor receptor 3 (Homo sapiens) (UniProt P35916); conditions: at 1 µM
[18] = biological target: Macrophage colony-stimulating factor 1 receptor (Homo sapiens) (UniProt P07333); conditions: at 0.1 µM
Sequence of Macrophage colony-stimulating factor 1 receptor (Homo sapiens) (P07333 whole entry): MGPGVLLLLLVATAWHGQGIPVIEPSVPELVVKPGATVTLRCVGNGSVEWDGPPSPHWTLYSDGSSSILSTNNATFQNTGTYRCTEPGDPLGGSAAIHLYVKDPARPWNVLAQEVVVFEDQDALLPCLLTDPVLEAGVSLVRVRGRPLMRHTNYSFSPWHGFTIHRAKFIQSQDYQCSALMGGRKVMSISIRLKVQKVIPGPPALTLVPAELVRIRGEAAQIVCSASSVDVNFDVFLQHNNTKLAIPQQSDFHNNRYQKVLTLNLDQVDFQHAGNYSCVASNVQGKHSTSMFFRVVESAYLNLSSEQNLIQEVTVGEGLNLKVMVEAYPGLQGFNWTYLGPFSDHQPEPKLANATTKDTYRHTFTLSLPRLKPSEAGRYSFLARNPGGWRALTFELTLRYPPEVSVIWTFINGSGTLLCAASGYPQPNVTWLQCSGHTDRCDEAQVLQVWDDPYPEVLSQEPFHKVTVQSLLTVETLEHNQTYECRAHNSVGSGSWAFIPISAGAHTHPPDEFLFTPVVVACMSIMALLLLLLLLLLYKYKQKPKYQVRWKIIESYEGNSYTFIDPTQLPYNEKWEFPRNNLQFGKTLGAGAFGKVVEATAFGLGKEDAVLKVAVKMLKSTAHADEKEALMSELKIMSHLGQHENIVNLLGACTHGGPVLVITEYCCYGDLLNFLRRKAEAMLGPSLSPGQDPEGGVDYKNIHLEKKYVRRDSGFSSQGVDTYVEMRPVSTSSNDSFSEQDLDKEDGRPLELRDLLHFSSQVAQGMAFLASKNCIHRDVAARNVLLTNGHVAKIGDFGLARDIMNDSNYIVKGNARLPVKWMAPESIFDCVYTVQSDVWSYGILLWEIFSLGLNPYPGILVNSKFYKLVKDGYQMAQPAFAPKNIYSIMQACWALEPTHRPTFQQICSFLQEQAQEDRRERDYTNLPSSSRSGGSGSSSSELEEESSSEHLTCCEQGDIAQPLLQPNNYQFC

[19] = biological target: Macrophage colony-stimulating factor 1 receptor (Homo sapiens) (UniProt P07333); conditions: at 1 µM
[20] = biological target: Tyrosine-protein kinase Fyn (Homo sapiens) (UniProt P06241); conditions: at 0.1 µM
Sequence of Tyrosine-protein kinase Fyn (Homo sapiens) (P06241 2-537 limits assumed): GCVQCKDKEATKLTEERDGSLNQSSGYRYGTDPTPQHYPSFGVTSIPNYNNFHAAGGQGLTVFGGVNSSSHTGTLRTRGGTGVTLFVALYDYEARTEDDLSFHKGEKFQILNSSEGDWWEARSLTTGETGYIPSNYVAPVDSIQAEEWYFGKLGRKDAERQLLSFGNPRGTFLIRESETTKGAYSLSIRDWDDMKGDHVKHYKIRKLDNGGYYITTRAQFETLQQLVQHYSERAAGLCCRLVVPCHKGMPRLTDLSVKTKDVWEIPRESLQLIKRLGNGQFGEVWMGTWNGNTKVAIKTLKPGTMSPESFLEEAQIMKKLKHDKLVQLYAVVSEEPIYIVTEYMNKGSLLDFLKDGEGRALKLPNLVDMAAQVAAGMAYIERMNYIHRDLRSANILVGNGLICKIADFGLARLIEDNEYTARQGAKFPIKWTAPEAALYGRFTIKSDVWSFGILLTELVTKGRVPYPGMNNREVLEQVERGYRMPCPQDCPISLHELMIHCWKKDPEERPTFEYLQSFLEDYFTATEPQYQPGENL

Structure (SMILES) | inhibition [1] [%] | inhibition [2] [%] | inhibition [3] [%] | inhibition [4] [%] | inhibition [5] [%] | inhibition [6] [%] | inhibition [7] [%] | inhibition [8] [%] | inhibition [9] [%] | inhibition [10] [%] | inhibition [11] [%] | inhibition [12] [%] | inhibition [13] [%] | inhibition [14] [%] | inhibition [15] [%] | inhibition [16] [%] | inhibition [17] [%] | inhibition [18] [%] | inhibition [19] [%] | inhibition [20] [%]
NS(=O)(=O)c1ccc(Nc2cc(-c3ccc(O)c(F)c3)n[nH]2)cc1 | -0.51 | -0.93 | -1.21 | -3.94 | -3.05 | -4.94 | -2.21 | -0.59 | -3.23 | 5.12 | 2.31 | -1.16 | -3.09 | -2.03 | 34.1 | 0.48 | 16.5 | 0.43 | 23.6 | 0.43
O=C1Nc2ccccc2/C1=C/Nc1ccc(-n2cncn2)cc1 | 16.4 | 2.46 | 5.21 | 4.4 | 4.16 | 4.59 | 7.54 | 5.44 | 4.4 | 5.79 | 12.4 | 4.56 | 2.82 | 22.4 | 45.8 | 16.8 | 40.2 | 6.47 | 34.5 | 2.68
